Assay [1] addresses Albumin (Bos taurus) (UniProt P02769). Kind of assay: compounds binding labelled BSA control protein – biochemical, small-molecule microarray, Alexa647 label, 635/667 nm fluorescence, artefact control for SMM control protein annotation, profiling panel (AID 1118).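 Note: score merges 667 nm emission intensity and signal-to-noise per printed compound spot.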 The settings on record: BSA-A647 binding, fluorescence 635 nm, higher = more signal.
Assay [2] in a line: probe aXIP binding to arrayed compounds – biochemical, NeuroSMM set, 635/667 nm fluorescence, primary screen (AID 1119).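 Note: probe is the protein aXip251-270 applied at 1 µg/mL to compound-printed slides; binding of probe to printed compounds measured as 667 nm fluorescence plus signal to noise.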 The settings on record: small-molecule microarray, higher = more signal, called active from +8 up or from −8 down.
A short description of assay [3]: probe aNOTCH3 binding on compound microarray – biochemical, small-molecule microarray, 635/667 nm fluorescence, primary screen (AID 1120).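 Note: probe is a biotin-tagged antibody raised against NOTCH3 rather than NOTCH3 protein; score merges spot fluorescence near 667 nm with spot signal to noise.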 The settings on record: higher = more signal.
A short description of assay [4]: probe aNOTCH2 binding on compound microarray – biochemical, small-molecule microarray, 635/667 nm fluorescence, primary screen (AID 1121).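 Note: score merges feature fluorescence read at 667 nm with its signal to noise.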 The settings on record: higher = more signal.
Assay [5] has as its target Carbonic anhydrase 2 (Homo sapiens) (UniProt P00918). Put plainly: compounds binding carbonic anhydrase 2 – biochemical, small-molecule microarray, Alexa647-labelled CAII, profiling panel (AID 1122). The settings on record: CAII-A647 binding fluorescence, higher = more signal.
Assay [6] in a line: COS7 lysate on small-molecule microarray, probe aHis, 635 nm (AID 1123).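 Note: z-score combines 667nm fluorescence intensity with signal-to-noise per printed compound spot.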 The settings on record: COS7 cell lysate, fluorescence, higher = more signal.
Assay [7] in a line: probe aLAP1 signal on lysate-treated microarray – cell lysate, small-molecule microarray, COS7 lysate, primary screen (AID 1124).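 Note: lysate comes from COS7 cells expressing LAP1 and is applied at 0.3 µg/mL; score merges spot fluorescence near 667 nm with signal-to-noise over triplicate slides.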 The following applies: probe aLAP1, fluorescence, higher = more signal.
The subject of assay [8] is Sam68 (KHDRBS1). Put plainly: compounds binding KHDRBS1 protein – biochemical, small-molecule microarray, 635 nm fluorescence, primary screen (AID 1125).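 Note: score merges 667 nm channel intensity with signal to noise over triplicate slides.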 The settings on record: higher = more signal.
In assay [9] the test system is Chordin-like protein 2 (CHRDL2). Kind of assay: compounds binding chordin-like 2 – biochemical, small-molecule microarray, 635 nm fluorescence, primary screen (AID 1126).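 Note: printed compound slides probed with Chrdl2 protein at 4 µg/mL for 1 h at 4 C; score merges 667 nm emission intensity with signal to noise over three replicate slides.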 The following applies: fluorescence 635 nm, higher = more signal.
For assay [10], the target named is Concanavalin-A (Canavalia ensiformis) (UniProt P02866). Kind of assay: compounds binding concanavalin A lectin – biochemical, small-molecule microarray, Alexa647 label, 635 nm, artefact control for SMM control protein annotation, primary screen (AID 1127).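 Note: z combines 667 nm emission intensity with signal-to-noise across three replicate slides.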 The settings on record: ConA-A647 binding fluorescence, higher = more signal.
Concanavalin-A (Canavalia ensiformis), sequence (P02866 whole entry, looked up): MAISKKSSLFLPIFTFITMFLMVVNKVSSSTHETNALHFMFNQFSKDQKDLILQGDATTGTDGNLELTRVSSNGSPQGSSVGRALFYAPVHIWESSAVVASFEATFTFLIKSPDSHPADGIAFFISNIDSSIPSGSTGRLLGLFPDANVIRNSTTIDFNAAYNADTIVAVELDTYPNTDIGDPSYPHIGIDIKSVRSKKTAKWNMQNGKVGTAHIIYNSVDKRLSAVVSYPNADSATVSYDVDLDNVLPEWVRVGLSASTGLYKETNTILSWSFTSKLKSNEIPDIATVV
Assay [11] is described as follows: compounds binding Alexa647 anti-His antibody – biochemical, small-molecule microarray, 635 nm fluorescence, artefact control for SMM control protein annotation, primary screen (AID 1128).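 Note: score merges feature fluorescence with signal-to-noise for each printed compound spot.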 The following applies: higher = more signal.
For assay [12], the system named is Human papillomavirus type 1a E7 protein (residues 1-88). Put plainly: HPV1a E7 small-molecule binders, primary screen, biochemical, small-molecule microarray, residues 1-88, 635 nm (AID 1129). The following applies: small-molecule microarray binding, fluorescence 635 nm; higher = more signal.
The target in assay [13] is Focal adhesion kinase 1 (Homo sapiens) (UniProt Q05397). Put plainly: PTK2 protein binding on printed compound slides – biochemical, small-molecule microarray, 635/667 nm fluorescence, BSA, DTT, primary screen (AID 1130).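 Note: composite of spot emission at 667 nm and signal to noise over triplicate slides.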 The following applies: 635 nm fluorescence, higher = more signal.
Focal adhesion kinase 1 (Homo sapiens), sequence (Q05397 whole entry, looked up): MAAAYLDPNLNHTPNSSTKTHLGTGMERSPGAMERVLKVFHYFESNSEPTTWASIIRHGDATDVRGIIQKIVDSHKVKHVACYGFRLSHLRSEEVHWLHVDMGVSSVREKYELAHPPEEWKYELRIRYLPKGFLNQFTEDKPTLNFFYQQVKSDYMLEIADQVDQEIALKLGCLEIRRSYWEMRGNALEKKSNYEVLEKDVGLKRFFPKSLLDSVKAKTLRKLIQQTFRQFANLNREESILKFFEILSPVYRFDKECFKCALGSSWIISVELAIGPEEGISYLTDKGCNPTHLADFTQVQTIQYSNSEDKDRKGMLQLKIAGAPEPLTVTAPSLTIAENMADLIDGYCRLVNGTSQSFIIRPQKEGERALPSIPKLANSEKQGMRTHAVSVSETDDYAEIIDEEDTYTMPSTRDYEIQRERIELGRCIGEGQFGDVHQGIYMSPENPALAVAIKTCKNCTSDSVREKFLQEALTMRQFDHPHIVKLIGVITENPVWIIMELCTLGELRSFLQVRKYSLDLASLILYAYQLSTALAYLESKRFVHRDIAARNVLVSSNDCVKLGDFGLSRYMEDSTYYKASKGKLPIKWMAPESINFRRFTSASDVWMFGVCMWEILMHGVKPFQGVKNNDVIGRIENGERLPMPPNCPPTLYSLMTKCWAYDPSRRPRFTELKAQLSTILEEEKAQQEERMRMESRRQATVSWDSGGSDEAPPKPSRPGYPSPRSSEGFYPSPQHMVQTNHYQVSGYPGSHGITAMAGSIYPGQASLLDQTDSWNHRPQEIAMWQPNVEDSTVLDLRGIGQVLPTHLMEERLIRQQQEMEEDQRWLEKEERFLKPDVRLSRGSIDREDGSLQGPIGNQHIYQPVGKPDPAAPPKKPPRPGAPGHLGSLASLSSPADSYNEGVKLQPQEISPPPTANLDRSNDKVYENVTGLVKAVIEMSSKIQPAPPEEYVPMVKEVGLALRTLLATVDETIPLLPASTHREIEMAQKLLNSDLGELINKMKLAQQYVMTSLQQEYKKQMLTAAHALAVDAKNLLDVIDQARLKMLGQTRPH
For assay [14], the system named is Fibrinogen (Alexa647-labelled). Kind of assay: Alexa647-fibrinogen binding to printed small molecules – biochemical, small-molecule microarray, 635/667 nm fluorescence, artefact control for SMM control-protein annotation, profiling panel (AID 1131).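 Note: z-score merges 667 nm fluorescence with per-spot signal-to-noise over triplicate slides.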 The settings on record: fibrinogen-A647 binding fluorescence, higher = more signal.
The target in assay [15] is Follistatin (Homo sapiens) (UniProt P19883). Kind of assay: FST protein binding to printed compounds – biochemical, small-molecule microarray, 635/667 nm fluorescence, primary screen (AID 1132). The settings on record: 635 nm fluorescence, higher = more signal.
Follistatin (Homo sapiens), sequence (P19883 whole entry, looked up): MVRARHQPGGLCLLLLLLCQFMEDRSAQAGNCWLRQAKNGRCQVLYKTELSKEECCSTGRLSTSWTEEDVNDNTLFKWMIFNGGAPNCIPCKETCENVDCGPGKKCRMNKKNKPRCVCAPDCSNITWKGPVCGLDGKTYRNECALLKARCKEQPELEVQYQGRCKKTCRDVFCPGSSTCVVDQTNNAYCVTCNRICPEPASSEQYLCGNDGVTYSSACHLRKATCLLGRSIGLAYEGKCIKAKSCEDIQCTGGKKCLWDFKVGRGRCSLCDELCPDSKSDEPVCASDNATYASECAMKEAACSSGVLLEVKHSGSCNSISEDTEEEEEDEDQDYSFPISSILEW
The target in assay [16] is Fibroblast growth factor 2 (Homo sapiens) (UniProt P09038). Put plainly: basic fibroblast growth factor binding to printed compounds – biochemical, small-molecule microarray, 635/667 nm fluorescence, primary screen (AID 1133). The settings on record: FGF2, fluorescence 635/667, higher = more signal.
Fibroblast growth factor 2 (Homo sapiens), sequence (P09038 whole entry, looked up): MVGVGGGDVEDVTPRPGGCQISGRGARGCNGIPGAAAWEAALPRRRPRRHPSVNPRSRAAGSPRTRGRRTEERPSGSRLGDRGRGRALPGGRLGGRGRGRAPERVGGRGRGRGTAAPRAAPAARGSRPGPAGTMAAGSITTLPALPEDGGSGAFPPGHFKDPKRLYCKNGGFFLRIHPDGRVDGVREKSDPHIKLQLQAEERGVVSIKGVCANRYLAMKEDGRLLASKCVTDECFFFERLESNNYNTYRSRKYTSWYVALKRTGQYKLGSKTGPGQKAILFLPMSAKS
The nature of assay [17]: JC-1 mitochondrial potential readout, lung cancer cells – cell-based, A549, JC-1 fluorescence, basal, 24 h, 100 nL, profiling panel (AID 1138).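 Note: A549 lung adenocarcinoma cells under basal conditions with no added stimulus; test concentration not given here.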 The settings on record: higher = more signal.
Assay [18] relates to Lefty1. Put plainly: Lefty1 protein binding to printed compounds – biochemical, small-molecule microarray, 635/667 nm fluorescence, primary screen (AID 1139). The settings on record: fluorescence 635/667, higher = more signal.
For assay [19], the system named is wheat germ agglutinin (Triticum aestivum), Alexa647-labelled. Kind of assay: Alexa647-WGA lectin binding to printed small molecules – biochemical, small-molecule microarray, 635/667 nm fluorescence, artefact control for SMM control-protein annotation, profiling panel (AID 1140).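 Note: score merges 667 nm feature emission with signal to noise over triplicate slides.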 The following applies: WGA-A647 binding, 635 nm fluorescence, higher = more signal.
The target of assay [20] is Luciferin 4-monooxygenase (Photinus pyralis) (UniProt P08659). Kind of assay: inhibition of purified Photinus pyralis luciferase – biochemical, luminescence, purified enzyme, 2006 set, primary screen (AID 1141).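 Note: cell-free assay with purified firefly luciferase at 100 ng per well in PBS; test concentration not given here.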 The following applies: purified firefly luciferase, SteadyGlo luminescence, 30 min; higher = more signal, called active from +8 up or from −8 down.
Luciferin 4-monooxygenase (Photinus pyralis), sequence (P08659 whole entry, looked up): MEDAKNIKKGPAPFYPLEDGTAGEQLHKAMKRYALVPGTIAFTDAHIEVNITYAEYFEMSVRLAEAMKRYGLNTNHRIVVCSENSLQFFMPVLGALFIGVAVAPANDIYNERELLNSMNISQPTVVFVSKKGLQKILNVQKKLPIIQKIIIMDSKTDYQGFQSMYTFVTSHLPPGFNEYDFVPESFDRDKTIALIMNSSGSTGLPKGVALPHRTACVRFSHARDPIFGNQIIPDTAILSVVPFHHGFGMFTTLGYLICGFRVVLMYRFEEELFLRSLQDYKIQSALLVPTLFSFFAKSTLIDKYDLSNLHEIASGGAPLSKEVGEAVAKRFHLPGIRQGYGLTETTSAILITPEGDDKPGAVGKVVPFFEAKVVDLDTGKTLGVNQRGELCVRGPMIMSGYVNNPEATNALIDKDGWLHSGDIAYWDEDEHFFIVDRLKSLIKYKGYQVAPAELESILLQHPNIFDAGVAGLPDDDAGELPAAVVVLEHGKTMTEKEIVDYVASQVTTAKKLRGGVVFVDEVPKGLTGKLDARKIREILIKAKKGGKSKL

Each structure is given as a SMILES string. Calls of active or inactive are those of the source.

Albumin (Bos taurus), sequence (P02769 whole entry, looked up): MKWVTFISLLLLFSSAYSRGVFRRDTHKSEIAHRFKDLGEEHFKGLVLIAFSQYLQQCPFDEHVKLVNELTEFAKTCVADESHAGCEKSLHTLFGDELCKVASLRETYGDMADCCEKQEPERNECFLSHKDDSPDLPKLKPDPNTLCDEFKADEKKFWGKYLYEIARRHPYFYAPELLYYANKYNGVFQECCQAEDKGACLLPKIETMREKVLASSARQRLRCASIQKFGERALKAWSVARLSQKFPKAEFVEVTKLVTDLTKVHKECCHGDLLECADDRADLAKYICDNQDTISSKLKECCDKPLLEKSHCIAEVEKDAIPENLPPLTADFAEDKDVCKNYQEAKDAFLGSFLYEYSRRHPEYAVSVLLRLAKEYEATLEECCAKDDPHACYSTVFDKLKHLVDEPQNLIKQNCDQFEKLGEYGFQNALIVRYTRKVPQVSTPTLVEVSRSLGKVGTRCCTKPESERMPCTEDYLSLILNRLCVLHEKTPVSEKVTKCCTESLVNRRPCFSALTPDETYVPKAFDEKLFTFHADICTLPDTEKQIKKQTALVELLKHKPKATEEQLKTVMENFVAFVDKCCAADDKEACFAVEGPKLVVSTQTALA

Regarding `C[C@@H]1CC[C@H]2C(=O)N3CCC[C@H]3C(=O)N2[C@H]1c1ccc(Br)cc1`, the composite z-score was -0.295 in assay [1]; -0.261 in [3]; -0.174 in [4]; -0.213 in assay [5]; 0.233 in assay [6]; 0.123 in assay [7]. Besides, the composite z-score in assay [8] is -0.0235; in assay [9], 0.536; in assay [10], -0.377; in [11], 0.136; in assay [12], -0.366; in assay [13], 0.335. In addition, the composite z-score is 0.0658 in assay [14]; 0.162 in assay [15]; 0.36 in assay [16]; 0.724 in [18]; -0.169 in [19]. In addition, the composite Z-score in assay [2] was 0.734 (inactive). The z-score in assay [17] was 1.68; in assay [20], -1.02 (inactive).
For `CC[C@@H]1C=C(C(=O)O)[C@H](c2ccccc2)N1S(=O)(=O)c1ccc([N+](=O)[O-])cc1`, the composite z-score in [1] was 0.938; in assay [3], 0.0793; in [4], -0.0983; in assay [5] it was 0.514; in [6], 2.43; in assay [7], 0.612. Besides, the composite z-score was 1.04 in assay [8]; -0.812 in assay [9]; 0.942 in assay [10]; 1.34 in assay [11]; 1.24 in [12]; 0.783 in [13]. For the same molecule, the composite z-score was -0.368 in [14]; 0.221 in [15]; -0.715 in [16]; -0.177 in assay [18]; 1.01 in [19]. The composite Z-score in assay [2] is 0.0692 (inactive). In addition, the z-score in [17] was -0.506; in assay [20], 0.631 (inactive).
With `CC(C)[Si]1(C(C)C)OCc2cc(C3CC3)nc(-c3ccccc3)c21`, the composite z-score was -0.613 in assay [1]; -0.295 in assay [3]; -0.12 in assay [4]; 0.112 in assay [5]; -0.57 in assay [6]; -0.683 in assay [7]. Further, the composite z-score in [8] was -0.124; in assay [9], -0.161; in [10], -0.26; in assay [11], -1.42; in [12], -0.722; in assay [13] it was -0.294. Also, the composite z-score in assay [14] was -0.742; in assay [15] it was 0.441; in assay [16], -0.5; in assay [18], -0.165; in assay [19], -0.625. In addition, the composite Z-score in assay [2] was -0.536 (inactive). Further, the z-score was 0.325 in assay [17] and -0.525 (inactive) in [20].
Turning to `CO[C@H]1COC(=O)[C@@H](C)COC(=O)[C@H](Cc2ccccc2)NC(=O)CC=C[C@H]1C`, the composite z-score in [1] is -0.73; in assay [3] it was -0.208; in [4], -0.223; in assay [5], -0.315; in [6], -0.557; in [7], -0.399. The composite z-score in [8] is 0.294; in assay [9] it was 1.48; in assay [10] it was -0.268; in assay [11], -1.35; in assay [12] it was -0.0007; in assay [13], -0.62. Moreover, the composite z-score is 0.177 in assay [14]; 0.932 in assay [15]; 0.771 in assay [16]; 1.27 in assay [18]; -0.457 in assay [19]. The composite Z-score in [2] is 0.0953 (inactive). Also, the values for the z-score in assay [17] and in assay [20] were 1.04 and -0.897 (inactive), respectively.
For the molecule `O=C(N1CCCCC1)[C@@]1(CCS(=O)(=O)c2ccccc2)N=C(c2ccc(OCCCO)cc2)O[C@H]1c1ccccc1`, the composite z-score was -0.0092 in assay [1]; 0.0876 in assay [3]; -0.0872 in assay [4]; 0.663 in assay [5]; 3.28 in assay [6]; 0.343 in assay [7]. Besides, the composite z-score is 1.29 in [8]; -0.58 in assay [9]; 0.639 in assay [10]; 1.9 in assay [11]; 1.26 in assay [12]; 0.556 in assay [13]. Also, the composite z-score is 0.328 in assay [14]; 1.25 in [15]; -0.0973 in [16]; -0.0953 in assay [18]; 0.0324 in [19]. For the same molecule, the composite Z-score in assay [2] is -0.595 (inactive). In addition, the z-score is 0.216 in assay [17] and -1.32 (inactive) in assay [20].
For the molecule `CO[C@H]1COC(=O)[C@@H](C)NC(=O)CC=C[C@@H](C)[C@H](OC)COC(=O)CC=C[C@@H]1C`, the composite z-score is -0.731 in [1]; -0.0679 in assay [3]; -0.201 in assay [4]; -0.576 in assay [5]; -0.724 in assay [6]; -0.517 in assay [7]. In addition, the composite z-score in assay [8] is 0.32; in assay [9], 1.46; in assay [10], -1.28; in assay [11], -0.31; in [12], -1.46; in assay [13] it was 0.223. For the same molecule, the composite z-score in [14] was -1.07; in assay [15], 1.34; in assay [16], 1.63; in assay [18], 1.66; in assay [19], -1.16. The composite Z-score in [2] is 1.16 (inactive). In addition, the values for the z-score in assay [17] and in assay [20] were 2.3 and -1.38 (inactive), respectively.

The record behind these values is PubChem BioAssay.
